In PubChem BioAssay AID624125 (The Scripps Research Institute Molecular Screening Center, 2012):
In all, about 360,000 compounds went through this assay and about 2,600 (0.72%) were called active.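 How the source made its calls: active means inhibition above its plate's cutoff, the mean inhibition of sample wells plus 3 SD (cut at about 27% in these data); inactive means the rest.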 For the sample, actives were picked, then their nearest neighbours and some compounds at random.

Molecular target: Muscarinic acetylcholine receptor M4 (Homo sapiens) (UniProt P08173)
Sequence (P08173 whole entry, looked up): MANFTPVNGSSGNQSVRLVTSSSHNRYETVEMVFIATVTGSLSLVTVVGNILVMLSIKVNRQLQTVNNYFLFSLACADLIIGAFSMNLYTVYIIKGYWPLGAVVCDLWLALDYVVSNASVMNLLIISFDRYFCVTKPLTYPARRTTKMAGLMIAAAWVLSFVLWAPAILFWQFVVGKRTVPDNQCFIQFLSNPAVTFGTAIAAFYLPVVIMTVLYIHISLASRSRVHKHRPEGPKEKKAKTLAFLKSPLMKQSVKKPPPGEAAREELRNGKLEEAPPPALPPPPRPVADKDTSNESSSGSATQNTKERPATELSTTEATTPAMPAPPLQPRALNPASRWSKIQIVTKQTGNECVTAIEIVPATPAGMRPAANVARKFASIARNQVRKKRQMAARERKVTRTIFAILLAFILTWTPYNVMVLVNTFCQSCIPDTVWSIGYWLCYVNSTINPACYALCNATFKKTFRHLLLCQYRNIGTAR
Experiment: CHRM4 blockers of acetylcholine calcium response – CHO cells, Fluo-8 calcium fluorescence, primary screen (AID 624125);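 further: 0% = acetylcholine EC80 with DMSO and 100% = DMSO without agonist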
Details: CHO-hM4 cells, ACh EC80, Fluo-8 calcium fluorescence; at 3 µM; stronger effect = higher value

| Compound | inhibition |
| --- | --- |
| CCOP(=O)(OCC)C(NC(=O)c1ccc(OC)cc1)C(Cl)(Cl)Cl (stereo not given) | 3.05% (inactive) |
| CCc1nc2ccccc2c(=O)n1-c1cccc(OC)c1 | -8.12% (inactive) |
| O=C(Cc1ccccc1)N1CCN(C2CCCCCC2)CC1 | 0.63% (inactive) |
| COC(=O)N(c1ccc(OC)cc1)P1(=S)OCCC(C)O1 (stereo not given) | 1.76% (inactive) |
| CCCCCCCCCCCCn1ccc(=N)cc1 | 71.3% (active) |
| O=C(NCC(c1cccnc1)N1CCN(c2ccccc2)CC1)Oc1ccccc1 (stereo not given) | -1.68% (inactive) |
| CCCC[N+]1(C)C2CC(OC(=O)C(CO)c3ccccc3)CC1C1OC12 (stereo not given) | 90.4% (active) |
| COc1ccc(N=Cc2c(O)n(C)c(=O)[nH]c2=O)cc1 | 1.06% (inactive) |
| CC[N+]1(C)CCCC(OC(=O)C(O)(c2ccccc2)c2ccccc2)C1 (stereo not given) | 98.6% (active) |
| CN1CCN(/N=C/c2c[nH]c3ccccc23)CC1 | -1.55% (inactive) |
| Cc1nn(Cc2ccccc2Cl)c(Cl)c1C(=O)OC(C(=O)NC(N)=O)C(C)C (stereo not given) | 1.94% (inactive) |
| O=c1[nH]c2ccccc2n1C1CCN(C(c2ccccc2)c2nnnn2Cc2ccccc2)CC1 (stereo not given) | 27.1% (active) |
| COc1cc(-n2c(=S)[nH]c3ccc(C)cc3c2=O)c(Cl)cc1Cl | 3.21% (inactive) |
| COc1cccc(CN2CCCC(C(=O)c3ccccc3SC)C2)c1O (stereo not given) | -1.14% (inactive) |
| C[C@]12CCCCC1=CC(=O)C1C2CC[C@@]2(C)C1C[C@@H](F)[C@@H]2O (stereo not given in full) | -6.29% (inactive) |
| Cc1ccc(-n2c(O)c(C=NCC3CCCO3)c(=O)[nH]c2=O)c(C)c1 (stereo not given) | -11% (inactive) |
| Nc1ccc(C(=O)N/N=C2/CN3CCC2CC3)cc1 | -0.14% (inactive) |
| CC(C)c1c(CN(C)C(C)Cc2ccccc2)n(C)n(-c2ccccc2)c1=O (stereo not given) | 66.1% (active) |

| Compound | inhibition |
| --- | --- |
| CC1CCCCN1Cc1cccnc1 (stereo not given) | 3.46% (inactive) |
| CCCC(C)n1[nH]c(=O)c2c1NC(=O)CSC2c1ccc(OC)c(OC)c1 (stereo not given) | -2% (inactive) |
| Cc1ccc(N(C)C(=O)Oc2cccc3ccc(C)nc23)cc1 | 5.04% (inactive) |
| CN(C)CCCN=Cc1c(O)n(Cc2ccco2)c(=O)[nH]c1=O | 2.03% (inactive) |
| N#Cc1ccc(Cn2cc(C(=O)c3ccco3)c3ccccc32)cc1 | 0.92% (inactive) |
| CSCCC(c1nnnn1C(C)(C)C)N1CCC(n2c(=O)[nH]c3ccccc32)CC1 (stereo not given) | 5.14% (inactive) |
| O=[N+]([O-])c1cnc2ccc3ccccc3c2c1 | 9.35% (inactive) |
| CC1CCCN1CCC(C(N)=O)(c1ccccc1)c1ccccc1 (stereo not given) | 99% (active) |
| CCOP(=O)(OCC)C(NC(=O)c1ccc(C)cc1)C(Cl)(Cl)Cl (stereo not given) | 9.97% (inactive) |
| CN(C)C(=O)Oc1cc(=O)n2c3c(cccc13)CCC2 | -4.4% (inactive) |
| CCOP(=O)(OCC)C(NC(=O)NC)C(N)=O (stereo not given) | 39% (active) |
| CC(=O)N(C1=NCCCS1)c1ccccc1F | -8.11% (inactive) |
| O=c1[nH]c2ccccc2n1C1CCN(C(c2ccnc3ccccc23)c2nnnn2Cc2ccccc2)CC1 (stereo not given) | 22.4% (inactive) |
| N#CC1=C(N)Oc2c(c(=O)oc3ccccc23)C1c1ccccc1OC(=O)c1cccs1 (stereo not given) | 5.46% (inactive) |
| COC(=O)C(O)(c1ccc(NC(=O)c2ccco2)c(OC)c1)C(F)(F)F (stereo not given) | 1.51% (inactive) |
| CCOC(=O)C(O)(c1ccc(N)c(OC)c1)C(F)(F)F (stereo not given) | 1.32% (inactive) |
| CC1(C)Cc2c(C#N)c(N3CCNCC3)nc(-c3ccco3)c2CS1 | 5.55% (inactive) |
